# MEKK2 mut-MEK5: MEK5 binding signal on mutant MEKK2 PB1, primary screen, biochemical, multiplex bead flow cytometry, Alexa488-MEK5. percent response, % at 10 µM. Alexa488-MEK5 binding to MEKK2 mutant. 290,000 tested, 0.35% active; in the data active means percent response above about 24%, passing the limit was not always enough
# MEKK2 WT-MEK5: modulators of MEK5 binding to wildtype MEKK2, primary screen, biochemical, multiplex bead flow cytometry, Alexa488-MEK5; Alexa488-MEK5 binding to MEKK2 WT; actives lie on both sides; 290,000 tested, 1.1% active; binding response (% of control), % at 10 µM; in the data active means binding response below about 67% or above about 130%
# MEKK3 PB1 HTS: modulators of MEKK3-MEK5 PB1 binding, primary screen, biochemical, wildtype MEKK3, multiplex bead flow cytometry, Alexa488-MEK5 | bead-based flow cytometry, Alexa488-MEK5 binding to MEKK3; actives lie on both sides; 0 = blocked by unlabeled MEK5, 100 = vehicle | binding response (% of control), % at 10 µM | 290,000 tested, 1.4% active | AID 1529, 2009;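 active means binding response more than 3 SD above or below the average of its plate-row segment, actives on both sides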;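 further: Alexa488 bead fluorescence after subtracting the streptavidin-only scavenger bead signal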
# VLA-4 inh: inhibition in human VLA-4 binding assay, primary screen, VLA-4 allosteric modulator project, MLPCN library, flow cytometry, VLA-4 expressing cells | 330,000 tested, 0.2% active | ligand binding flow cytometry | inhibition, % (about 7 µM as worked out from the volumes in the protocol); in the data active means inhibition above about 50%
# MEKK2wt confirm: modulators of MEK5 binding to wildtype MEKK2, confirmation, biochemical, single concentration, multiplex bead flow cytometry; shares compounds with MEKK3 PB1 HTS; Alexa488-MEK5 binding to MEKK2 WT; actives lie on both sides; binding response (% of control), % at 10 µM; 5,900 tested, 2.4% active; AID 1892, 2009; in the data active means binding response below about 16% or above about 210%; inactive means in between
# MEKK2mut confirm: mutant MEKK2 PB1-MEK5 binding signal retest – biochemical, single concentration, multiplex bead flow cytometry, confirmation | shares compounds with MEKK3 PB1 HTS | Alexa488-MEK5 binding to MEKK2 mutant | percent response, % at 10 µM | 5,900 tested, 2% active | AID 1893, 2009; in the data active means percent response mostly above about 71%, no sharp cut-off; inactive means mostly below about 38%;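 further: higher means compound restores mutant binding toward wildtype level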
# MEKK3 confirm: MEKK3 wild-type PB1 binding to MEK5, inhibitors, confirmation, biochemical, bead multiplex flow cytometry, single concentration, wildtype; shares compounds with MEKK3 PB1 HTS; Alexa488-MEK5 binding to MEKK3; hits give low values; 5,900 tested, 1.8% active; binding response (% of control), % at 10 µM;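 active means binding response below 72% of control, or above a set upper limit, though filed actives all read lower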;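 further: 100% = DMSO only wells and 0% = binding blocked by excess unlabeled MEK5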
# * hit, by the source's call; i = inactive; nt = not tested or not shown; [ ] = another dose, or the depositor's remark. Only some compounds are listed: those with a hit (about 2.2% of all), similar ones and a draw of the others.
SMILES,MEKK2 mut-MEK5,MEKK2 WT-MEK5,MEKK3 PB1 HTS,VLA-4 inh,MEKK2wt confirm,MEKK2mut confirm,MEKK3 confirm
CCn1c(CCNC(=O)c2cccs2)nnc1SCC(=O)NC1CCCCC1,-41,0.0*[inhibitor],1.0*[inhibitor],-3,94,-8,96
CCN(CC(=O)Nc1ccc(OC)cc1)C(=O)c1cc(S(=O)(=O)N(C)C)ccc1N1CCCC1,nt,nt,nt,5,nt,nt,nt
O=c1c(Cc2c(F)cccc2Cl)c(O)ccn1C1CC1,3,104,102,8,nt,nt,nt
COc1ccc(S(=O)(=O)N2CCC(C(=O)NCc3ccncc3)CC2)cc1C,-2,97,100,11,nt,nt,nt
C=CCN1c2ccccc2[C@]23C[C@@H](C(=O)OC)N(C(=O)c4ccco4)C2=NC(C(=O)OC)=C(C(=O)OC)[C@H]13,2,145*,128*,13,95,-9,97
C#CCOCCOCCOCCNc1nc(N2CCN(C(=O)[C@H](CCC(=O)O)n3cc(C(N)Cc4ccc(O)cc4)nn3)CC2)nc(N2CCN(C(=O)[C@H](Cc3ccc(O)cc3)n3cc(C(N)[C@H](C)CC)nn3)CC2)n1 (some centres not stated),2,76,85,nt,nt,nt,nt
Cc1cc(C)c(S(=O)(=O)NCc2nc3nc(C)cc(C)n3n2)c(C)c1,4,105,103,-11,nt,nt,nt
Nc1nc(Cl)cc(-c2ccccc2)n1,-6,90,96,-11,nt,nt,nt
Clc1ccc(Sc2oc(/C=N/n3cnnc3)cc2Br)cc1,2,91,99,11,nt,nt,nt
COc1cc(NC(=S)NCc2ccc(S(N)(=O)=O)cc2)c(OC)cc1Cl,0,102,59*[inhibitor],8,103,3,101
CCCN1C2CCCC1CC(NC(=S)Nc1ccc(OC)cc1)C2 (configuration not stated),4,105,102,0,nt,nt,nt
O=C(O)c1ccccc1S(=O)(=O)NCC(O)COC1CCCCC1 (configuration not stated),0,96,102,42,nt,nt,nt
COc1ccc(CCNC(=O)CC2SC(=NCCC(C)C)NC2=O)cc1OC (configuration not stated),0,107,150*,-9,102,4,103
Cc1ccccc1CN(C)CC(=O)Nc1c(C)cccc1C(C)C,-24,71,72*[inhibitor],0,107,4,104
O=C(CN(c1cccc([N+](=O)[O-])c1)S(=O)(=O)c1ccccc1)NCc1ccccc1,-1,96,96,4,nt,nt,nt
CCN(CC)C(=O)CSc1nnc2nnc3cc(OC)ccc3n12,2,105,107,3,nt,nt,nt
Cc1ccc2sc(NC(=O)C3CC3)nc2c1C,0,101,100,-3,nt,nt,nt
Cc1ccc(C(C)C)c(OCC(=O)N/N=C/c2ccc(S(=O)(=O)O)o2)c1,25,119,130*,9,95,-6,100
O=C(O)c1ccc(N=Nc2c(O)ccc3ncccc23)cc1,4,96,100,-5,nt,nt,nt
COc1ccc(CN(C(=O)c2ccco2)c2ccc(C)c(C)c2)cc1,-2,93,100,11,nt,nt,nt
CCOc1ccc(N2CC(C(=O)N3CCc4ccccc43)CC2=O)cc1 (configuration not stated),3,96,102,-1,nt,nt,nt
CCC(C)[C@H](NC(=O)C1CCN(C(=O)[C@H](Cc2ccccc2)NS(=O)(=O)c2ccc(C)cc2)CC1)C(=O)O (some centres not stated),9,104,104,0,nt,nt,nt
CCOP(=O)(OCC)C(NC(=O)C(F)(F)F)c1ccccc1 (configuration not stated),1,109,137*,21,100,-14,101
N/C(=N\N=C\c1ccco1)SC1CC(=O)N(c2ccc(C(=O)O)cc2)C1=O (configuration not stated),5,123,135*,3,110,0,100
CCN(Cc1ccccc1)S(=O)(=O)c1ccc(C(=O)N(CCCN(C)C)c2nc3ccc(F)cc3s2)cc1,38*,210*,104,-4,208*,64,108
SMILES,MEKK2 mut-MEK5,MEKK2 WT-MEK5,MEKK3 PB1 HTS,VLA-4 inh,MEKK2wt confirm,MEKK2mut confirm,MEKK3 confirm
O=C(NCCCN1CCOCC1)C1CC(=O)N(c2ccccc2)C1 (configuration not stated),0,105,100,4,nt,nt,nt
CCC1SC2=NC(C)=C(C(=O)OCCOC)C(/C=C/c3ccccc3OC)N2C1=O (configuration not stated),5,116,124*,-3,95,-6,100
Cc1ccc(S(=O)(=O)c2c(C)cc(-c3ccccc3)[nH]c2=O)cc1,7,134*,143*,17,102,-1,103
Cc1ccccc1-c1nc2cc(Cl)ccc2o1,-5,100,103,7,nt,nt,nt
CCOC(=O)Cc1c(C)nc2c(-c3ccc(Cl)cc3)c(C)nn2c1C,-34,nt,0.0*[inhibitor],6,90,-10,89
O=S(=O)(Cc1ccccc1)N1CCC(N2CCN(c3ccccc3)CC2)CC1,5,117,133*,3,111,4,104
N#Cc1cccc(NC(=O)CSc2ccc3c4c(cccc24)C(=O)c2ccccc2-3)c1,-7,77,92,i,nt,nt,nt
CCCCN(C)C(=O)Cn1c(=O)oc2cc(S(=O)(=O)N3CC(C)CC(C)C3)ccc21 (configuration not stated),29,117,132*,4,111,9,102
COc1ccc(N2CC(C(=O)Nc3ccc(S(=O)(=O)N4CCCC4)cc3)CC2=O)cc1 (configuration not stated),1,94,100,-4,nt,nt,nt
O=C(Nc1ccccc1)/C(=C/c1cccnc1)NC(=O)c1ccco1,0,106,129*,6,102,2,102
CCCn1c(SCC(=O)Nc2sc(C)c(C)c2C#N)nnc1C(C)C,6,116,124*,-10,104,5,105
CN(C)/N=C/c1c(O)ccc2ccccc12,7,108,106,4,nt,nt,nt
COc1ccc(N(C(=O)CNC(=O)c2cccs2)C(C(=O)NCC2CCCO2)c2ccccc2)cc1 (configuration not stated),-19,6.0*[inhibitor],5.0*[inhibitor],7,105,4,104
COc1cc(C(CCN2CCCCC2)c2c(OC)cc(OC)c3c(C)cc(=O)oc23)cc(OC)c1OC (configuration not stated),6,141*,118,21,105,4,100
Cc1cc(-c2csc(N)n2)c(C)n1CCc1ccccc1,7,56*[inhibitor],94,-26,103,0,93
CCS(=O)(=O)Nc1cccc(C2=NN(S(C)(=O)=O)C(c3ccccc3)C2)c1 (configuration not stated),54*,86,18*[inhibitor],-47,72,-19,73
CCOc1ccc(/C=C/C(=O)NCCc2ccc(OC)c(OC)c2)cc1,1,109,147*,5,102,-3,99
CC(C)N(C(=O)CSc1nnc(Cc2ccc3c(c2)OCO3)n1C)C(C)C,-11,96,102,15,nt,nt,nt

# Screening data from PubChem BioAssay.
